According to the OligoGym collection:

Key:
Experiment in all cases: pooled miR-30 sensor sort-seq; sequence = guide strand
Conditions in all cases: shRNA
COQ9 = target: COQ9
COPS8 = target: COPS8
COQ3 = target: COQ3
CRTAM = target: CRTAM
CSGALNACT1 = target: CSGALNACT1
CSH1 = target: CSH1
CTNNAL1 = target: CTNNAL1
CTNNBIP1 = target: CTNNBIP1
CTNNBL1 = target: CTNNBL1
CTLA4 = target: CTLA4
Further: reference of the scale not given here.

Sequence: ATCATCACCAGCTCTGTTGTGT
- sensor-assay potency score (higher = more potent) (COQ9): -0.201

Sequence: TTTTCCAAAGATATCTTGCATT
- sensor-assay potency score (higher = more potent) (COPS8): -0.738

Sequence: TCTAGCACACGTGTGAGCCGGG
- sensor-assay potency score (higher = more potent) (COQ9): 0.25

Sequence: TTGAAAACATCAGATATCCAAG
- sensor-assay potency score (higher = more potent) (COQ3): -0.816

Sequence: TTAATCTGTAGAGTCCCACTGA
- sensor-assay potency score (higher = more potent) (COQ3): 0.477

Sequence: TTGACCTTGATCTGTAACTTTC
- sensor-assay potency score (higher = more potent) (CRTAM): -1.09

Sequence: TTGCTGTGGAGATACTTGCGAT
- sensor-assay potency score (higher = more potent) (CSGALNACT1): -1.14

Sequence: TTAAATTTCATAAACTACCAGT
- sensor-assay potency score (higher = more potent) (CSGALNACT1): -0.16

Sequence: TACTCGGGCACCTAGAAGCCAC
- sensor-assay potency score (higher = more potent) (CSH1): -1.13

Sequence: TTGAACACTGGAAGTAAGCTTT
- sensor-assay potency score (higher = more potent) (CTNNAL1): 0.00936

Sequence: CTGAATGTACATCTCCTCCGGA
- sensor-assay potency score (higher = more potent) (CTNNBIP1): -0.773

Sequence: TTCTGCTGAATGTACATCTCCT
- sensor-assay potency score (higher = more potent) (CTNNBIP1): -0.0119

Sequence: TATCGTGTCCGAGCAAGCCGAG
- sensor-assay potency score (higher = more potent) (CTNNBL1): -1.14

Sequence: TACATGAGCTCCACCTTGCAGA
- sensor-assay potency score (higher = more potent) (CTLA4): -0.733

Sequence: TTGACCACCCCTGCATAGGTGC
- sensor-assay potency score (higher = more potent) (CTNNBIP1): -1.01

Sequence: TGGCTGTCAGGTTTGATCCCAT
- sensor-assay potency score (higher = more potent) (CTNNBIP1): -0.741

Sequence: TCGACAGGTCTCAACAAGCTGC
- sensor-assay potency score (higher = more potent) (CTNNAL1): -0.481

Sequence: TTTTCTTTAGCAATTACATAAA
- sensor-assay potency score (higher = more potent) (CTLA4): -1.29

Sequence: TTGCTTTGCAGAAGACAGGGAT
- sensor-assay potency score (higher = more potent) (CTLA4): 0.337

Sequence: TTAGCAATTACATAAATCTGGG
- sensor-assay potency score (higher = more potent) (CTLA4): -0.222

Sequence: ATCTCCTCCGGACTCTTCCCGG
- sensor-assay potency score (higher = more potent) (CTNNBIP1): -1.21

Sequence: TAGTTGATGAATTAAATCCTGG
- sensor-assay potency score (higher = more potent) (CTNNAL1): -0.667

Sequence: ATAGGTGCGCAGGAACTCCTCC
- sensor-assay potency score (higher = more potent) (CTNNBIP1): -0.215

Sequence: TTCATTTCCAAATTGACTGAAT
- sensor-assay potency score (higher = more potent) (CTNNAL1): 0.0043

Sequence: ATCTGTATTATCGTGTCCGAGC
- sensor-assay potency score (higher = more potent) (CTNNBL1): -1.22

Sequence: ATTTTGTCTATCTCCACTCAGA
- sensor-assay potency score (higher = more potent) (CTNNAL1): -0.843

Sequence: TTGATATCAGCAGAACACCTGC
- sensor-assay potency score (higher = more potent) (CTNNBIP1): -0.0972

Sequence: TGAATGTACATCTCCTCCGGAC
- sensor-assay potency score (higher = more potent) (CTNNBIP1): -0.75

Sequence: TGATCCCATCTTCCGCAGCATG
- sensor-assay potency score (higher = more potent) (CTNNBIP1): -1.86

Sequence: TCGGACCTTCTGCTGAATGTAC
- sensor-assay potency score (higher = more potent) (CTNNBIP1): -1.3

Sequence: TTCAGCAGCAGAAATTATCTGT
- sensor-assay potency score (higher = more potent) (CTNNAL1): 0.229

Sequence: TTGTTTTCTTGCTTTGAGCTTG
- sensor-assay potency score (higher = more potent) (CTNNAL1): 0.085

Sequence: TCTCCTCCGGACTCTTCCCGGG
- sensor-assay potency score (higher = more potent) (CTNNBIP1): -0.954

Sequence: TTGTAACTGAGACCCATCCGTT
- sensor-assay potency score (higher = more potent) (CTNNAL1): -0.457

Sequence: TGTATTATCGTGTCCGAGCAAG
- sensor-assay potency score (higher = more potent) (CTNNBL1): -1.35

Sequence: TTGTCTTCGTAATACACTTGTC
- sensor-assay potency score (higher = more potent) (CTNNAL1): -0.611

Sequence: TTCATTAAGACTGTGACTGATT
- sensor-assay potency score (higher = more potent) (CTNNAL1): 0.0876

Sequence: TCTGCTGAATGTACATCTCCTC
- sensor-assay potency score (higher = more potent) (CTNNBIP1): -0.574

Sequence: TGGATCAATTACATAAATCTGG
- sensor-assay potency score (higher = more potent) (CTLA4): -0.489

Sequence: TTATTTGTAACTGAGACCCATC
- sensor-assay potency score (higher = more potent) (CTNNAL1): -0.547

Sequence: TTCACTTGATTTCCACTGGAGG
- sensor-assay potency score (higher = more potent) (CTLA4): -0.709

Sequence: TGAACTTCTCTGGATTGTCTGG
- sensor-assay potency score (higher = more potent) (CTNNBL1): -0.725
